Source: PubChem
AHR activator: human AHR activation; activation, % at 5 µM; AHR-responsive luciferase reporter cells, luminescence; hit rate 2.5% among 320,000; P35869; in the data active = activation above about 47%;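 also: 0% = vehicle wells and 100% = reference agonist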
Target sequence (P35869 whole entry, looked up): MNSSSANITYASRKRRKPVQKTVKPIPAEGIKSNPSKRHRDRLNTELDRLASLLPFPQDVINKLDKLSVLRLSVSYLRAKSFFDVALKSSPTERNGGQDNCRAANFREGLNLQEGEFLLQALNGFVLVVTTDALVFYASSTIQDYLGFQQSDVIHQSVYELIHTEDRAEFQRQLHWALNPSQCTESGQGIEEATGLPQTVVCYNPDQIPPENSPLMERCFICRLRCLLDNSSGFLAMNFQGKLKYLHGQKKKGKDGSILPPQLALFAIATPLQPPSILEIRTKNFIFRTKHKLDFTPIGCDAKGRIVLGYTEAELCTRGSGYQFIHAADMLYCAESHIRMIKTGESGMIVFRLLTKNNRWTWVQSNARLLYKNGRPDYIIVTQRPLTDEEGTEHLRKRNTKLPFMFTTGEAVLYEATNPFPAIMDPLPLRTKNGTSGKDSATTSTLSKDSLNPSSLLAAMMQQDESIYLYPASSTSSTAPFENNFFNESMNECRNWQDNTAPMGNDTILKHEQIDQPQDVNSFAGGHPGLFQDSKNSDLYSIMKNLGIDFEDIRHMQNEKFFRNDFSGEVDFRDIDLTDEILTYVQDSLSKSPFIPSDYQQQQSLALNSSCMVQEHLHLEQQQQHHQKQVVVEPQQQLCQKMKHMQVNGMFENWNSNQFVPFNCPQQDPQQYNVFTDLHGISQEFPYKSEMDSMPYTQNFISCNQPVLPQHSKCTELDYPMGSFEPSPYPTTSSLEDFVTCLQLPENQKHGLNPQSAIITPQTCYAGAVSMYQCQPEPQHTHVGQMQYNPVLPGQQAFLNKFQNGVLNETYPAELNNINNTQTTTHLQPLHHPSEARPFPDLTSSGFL
FXN GAA850 act: increases GAA850 frataxin promoter reporter activity; hit rate 0.56% among 360,000; activation, % at 6 µM; HEK293 lucGAA850 FXN promoter luciferase reporter, 24 h; percent of 10 µM SAHA response;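 active = activation above the average of all compounds screened plus 3 SD, cutoff fixed separately per campaign, cut at about 7.5% in these data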;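 also: 0% = DMSO wells and 100% = 10 µM SAHA wells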
HSP90 inh: inhibitors of HSP90 luciferase refolding in rabbit reticulocyte lysate. AID 1789. inhibition, % at 5.6 µM. hit rate 0.91% among 290,000. luciferase refolding luminescence, 3 h;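 active = inhibition above the screen-wide mean plus 3 SD, computed separately per campaign, cut at about 16% in these data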;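 also: 0% = DMSO wells and 100% = 60 µM geldanamycin wells; inhibitors lower the luminescence because luciferase stays unfolded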
HSF-1 act: increases HSF-1 driven luciferase reporter signal; NIH3T3-HGL HSF-1 luciferase reporter, MG132, 8 h; 100% = twice DMSO control signal; hit rate 1.7% among 300,000; activation, % at 9 µM;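 active = mean replicate activation of at least 50% with a set share of replicates each reaching 50%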;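 also: 0% = median of the neutral control wells and 100% = twice that signal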
HSF1 inh: HSF1 inhibition; NIH3T3-HGL HSE-luciferase, MG132-induced, luminescence 8 h; hits give low values; activity change, negative = inhibition, % at 7.5 µM (by protocol); hit rate 0.77% among 300,000; AID 2098;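 active = more than half of replicate wells show activity change below -50%, luminescence cut by over half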;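 also: luciferase reports HSF-1 transcriptional activity via heat shock element; 0% = median of DMSO wells and -100% = zero luminescence signal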
NR0B1 inh: inhibits human nuclear receptor DAX1. hit rate 0.99% among 340,000. inhibition, % at 6.75 µM. HEK293 Gal4-DAX1 luciferase reporter, luminescence. P51843;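 active = inhibition above the mean over all tested compounds plus 3 SD, cut at about 4.2% in these data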;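 also: 0% = DAX1-transfected cells with DMSO and 100% = empty-vector control cells with DMSO; inhibition shows as a rise in luminescence from relieved DAX1 repression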
AHR act confirm: human AHR activation, confirmation; human cells, AHR-responsive luciferase reporter, luminescence; activation, % at 9 µM; hit rate 87% among 2,300; shares compounds with AHR activator; AID 2845; in the data active = activation above about 49%;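 also: HepG2 hepatoma cells carrying a DRE-driven firefly luciferase reporter; 0% = vehicle wells and 100% = reference agonist wells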
PXR act counter: counter-screen for AHR activators: human PXR activators. shares compounds with AHR activator. cell-based PXR reporter, luciferase luminescence. activation, % at 11.6 µM. AID 434939. hit rate 88% among 2,300; in the data active = activation above about 11%;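 also: human hepatoma DPX-2 cells expressing full-length human PXR; 0% = DMSO and 100% = reference agonist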
The depositor's hits bear a star. In the library only some 5.9% were active in any assay of this set; here they are far more common.

For O=C(Nc1ccc(C(=O)OC2CCCCC2)cc1)c1ccncc1 the results were AHR activator 1, FXN GAA850 act 0, HSP90 inh 0, HSF-1 act -21, HSF1 inh 1 and NR0B1 inh -4.
`COc1cc(NC(=O)c2csc(N)n2)cc(C(=O)Nc2cccc(C(F)(F)F)c2)c1` gave AHR activator 85*, FXN GAA850 act -5, HSF-1 act -38, HSF1 inh -19, NR0B1 inh -3, AHR act confirm 91* and PXR act counter 32*.
For Cc1cc(C)n(-c2nc(-c3cccc(Cl)c3)cs2)n1 the results were AHR activator 109*, FXN GAA850 act 1, HSP90 inh 1, HSF-1 act 1, HSF1 inh 6, NR0B1 inh 1, AHR act confirm 101* and PXR act counter 22*.
For O=C(NC1CC1)C1=C[C@H](c2ccc(C(F)(F)F)cc2)C[C@H](OCCCCO)O1 the results were AHR activator 100*, FXN GAA850 act 0, HSF-1 act -8, HSF1 inh 2, NR0B1 inh 1, AHR act confirm 46 and PXR act counter 14*.
Nc1c(CNCc2nnn(Cc3ccccc3)c2N)nnn1Cc1ccccc1 was read as FXN GAA850 act -1 and NR0B1 inh 1.
`COc1ccc(-c2cc3ccc(OCC(C)=O)cc3oc2=O)cc1OC` gave AHR activator 7, FXN GAA850 act 3, HSP90 inh 6, HSF-1 act 29, HSF1 inh 24 and NR0B1 inh 0.
`CS(=O)(=O)Nc1cccc(C2=NN(C(=O)c3ccccc3)C(c3cccs3)C2)c1` (stereo not given) gave AHR activator 1, FXN GAA850 act 1, HSP90 inh -1, HSF-1 act 16, HSF1 inh 8 and NR0B1 inh 2.
`Clc1cccc(Cl)c1C1Nc2cccc3cccc(c23)N1` gave AHR activator 5, FXN GAA850 act -2, HSP90 inh 5, HSF-1 act -7, HSF1 inh -5 and NR0B1 inh -3.
CN(C)/C=N/c1nc(-c2ccc3c(c2)OCO3)cs1 was read as AHR activator 81*, FXN GAA850 act 5, HSP90 inh -1, HSF-1 act inconclusive, HSF1 inh 26, NR0B1 inh 1, AHR act confirm 69* and PXR act counter 28*.
COc1ccc(-c2nc3n(c(=O)c2C#N)CCS3)cc1 was read as AHR activator 8, FXN GAA850 act -1, HSP90 inh 1, HSF-1 act 9, HSF1 inh -7 and NR0B1 inh 0.
`Cc1ccc(-c2nc3cccnc3s2)cc1NS(=O)(=O)c1ccc2c(c1)OCCO2` gave AHR activator 105*, FXN GAA850 act 2, HSP90 inh 4, HSF-1 act -5, HSF1 inh 11, NR0B1 inh 1, AHR act confirm 73* and PXR act counter 104*.
For N#CC1=C(N)Nc2nc3ccccc3n2C1c1ccc(F)cc1 (stereo not given) the results were AHR activator 94*, FXN GAA850 act 3, HSP90 inh -4, HSF-1 act 13, HSF1 inh -4, NR0B1 inh -1, AHR act confirm 80* and PXR act counter 62*.
Clc1ccc(COc2ccccc2-c2ccnc3ncnn23)cc1 was read as AHR activator 87*, FXN GAA850 act 3, HSP90 inh 2, HSF-1 act 13, HSF1 inh 5, NR0B1 inh 0, AHR act confirm 52* and PXR act counter 65*.
For Cc1ccc(N2C(=O)/C(=C\c3ccc(C(C)C)cc3)N=C2SC2CCOC2=O)cc1 (stereo not given) the results were AHR activator 4, FXN GAA850 act 0, HSP90 inh 2, HSF-1 act 9, HSF1 inh -3 and NR0B1 inh -1.
COc1ccc(CNc2ccc3cn[nH]c3c2)c(OC)c1OC was read as AHR activator 27, FXN GAA850 act -2, HSP90 inh 1, HSF-1 act -2, HSF1 inh 6 and NR0B1 inh -2.
`O=C(CCn1nc(-c2ccccc2)ccc1=O)N1CCN(c2ccccn2)CC1` gave AHR activator 82*, FXN GAA850 act -1, HSP90 inh 0, HSF-1 act -2, HSF1 inh -5, NR0B1 inh 0, AHR act confirm 35 and PXR act counter 9.
`O=C(O)c1cccc([N+](=O)[O-])c1C(=O)Nc1cccc2ccccc12` gave AHR activator 84*, FXN GAA850 act 0, HSP90 inh 5, HSF-1 act 19, HSF1 inh -2, NR0B1 inh 0, AHR act confirm 32 and PXR act counter 1.
Screening Cn1c(CNc2ccc(Cl)cc2)nc2ccccc21 returned AHR activator 87*, FXN GAA850 act 3, HSP90 inh 6, HSF-1 act 15, HSF1 inh 11, NR0B1 inh 2, AHR act confirm 139* and PXR act counter 36*.
For O=[N+]([O-])c1ccc2c(c1N1CCCCC1)=NC1(CCCCC1)[N+]=2[O-] the results were AHR activator 2, FXN GAA850 act 1, HSP90 inh -3, HSF-1 act 6, HSF1 inh -1 and NR0B1 inh -2.
CCN(CC)S(=O)(=O)c1cccc(C(=O)OCC(=O)Nc2ccc3c(c2)c2ccccc2n3CC)c1 was read as AHR activator 83*, FXN GAA850 act 1, HSP90 inh 2, HSF-1 act 36, HSF1 inh 7, NR0B1 inh -1, AHR act confirm 80* and PXR act counter 33*.
Screening C=CCn1c(C)cc(C(=O)Cn2ncc(Cl)c(Cl)c2=O)c1C returned AHR activator 2, FXN GAA850 act -4, HSP90 inh 1, HSF-1 act inconclusive, HSF1 inh 41 and NR0B1 inh 3.
Cn1c(-c2ccccn2)[n+](C)c2ccccc21 was read as AHR activator 1, FXN GAA850 act -1, HSP90 inh 1, HSF-1 act 5, HSF1 inh -3 and NR0B1 inh 0.
Screening Cc1ccc(N2C=Nc3ccc(C)c4nc(C)cc2c34)cc1 returned AHR activator 34, FXN GAA850 act 4, HSP90 inh -3, HSF-1 act -8, HSF1 inh 0 and NR0B1 inh 0.
COc1ccc(CC(=O)N/N=C/c2cc(Br)cs2)cc1OC was read as AHR activator 0, FXN GAA850 act 0, HSP90 inh 0, HSF-1 act -15, HSF1 inh -7 and NR0B1 inh -1.
CC1=CC(=O)O[C@@H]1[C@@]1(C)C[C@H]2OC(=O)C[C@H]3[C@@H](C)C(=O)C(O)=C1[C@@]23CO was read as AHR activator -1, FXN GAA850 act 0, HSF-1 act -1, HSF1 inh -1 and NR0B1 inh 3.
